Experimental data reported in PubChem BioAssay AID485346 (Sanford-Burnham Center for Chemical Genomics, 2010).
The campaign covered roughly 330,000 compounds. About 10,000 (3%) were called active. The list comes from a sample in which actives are over-represented; it also holds similar structures and randomly drawn compounds. Values without a mark were called inactive.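 How the source made its calls: active means inhibition of at least 50% at 8 µM in the primary screen; inactive means the rest.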

molecular target: Protein Mdm4 (Homo sapiens) + E3 ubiquitin-protein ligase Mdm2 (Homo sapiens) (UniProt O15151+Q00987); assay: inhibitors of human Mdm2-MdmX association, primary screen, cell-based, luminescence, split luciferase, SaOS-2, uHTS (AID 485346); conditions: SaOS-2 split-luciferase Mdm2/MdmX complementation, at 8 µM, stronger effect = higher value
Sequence (O15151 whole entry, looked up): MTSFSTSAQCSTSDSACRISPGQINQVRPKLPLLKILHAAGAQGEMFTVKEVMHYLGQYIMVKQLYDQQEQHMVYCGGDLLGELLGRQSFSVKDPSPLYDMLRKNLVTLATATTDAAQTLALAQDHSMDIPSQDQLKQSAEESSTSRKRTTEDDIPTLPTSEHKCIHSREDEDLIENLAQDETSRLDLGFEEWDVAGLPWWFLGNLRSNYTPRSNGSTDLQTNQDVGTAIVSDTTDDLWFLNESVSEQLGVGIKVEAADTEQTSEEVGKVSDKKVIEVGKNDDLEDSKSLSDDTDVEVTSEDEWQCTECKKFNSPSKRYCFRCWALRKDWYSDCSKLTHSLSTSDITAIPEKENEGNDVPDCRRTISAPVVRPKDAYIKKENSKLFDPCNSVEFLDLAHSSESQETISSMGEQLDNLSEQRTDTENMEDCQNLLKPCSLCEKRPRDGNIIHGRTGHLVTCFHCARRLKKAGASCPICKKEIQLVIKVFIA
Sequence (Q00987 whole entry, looked up): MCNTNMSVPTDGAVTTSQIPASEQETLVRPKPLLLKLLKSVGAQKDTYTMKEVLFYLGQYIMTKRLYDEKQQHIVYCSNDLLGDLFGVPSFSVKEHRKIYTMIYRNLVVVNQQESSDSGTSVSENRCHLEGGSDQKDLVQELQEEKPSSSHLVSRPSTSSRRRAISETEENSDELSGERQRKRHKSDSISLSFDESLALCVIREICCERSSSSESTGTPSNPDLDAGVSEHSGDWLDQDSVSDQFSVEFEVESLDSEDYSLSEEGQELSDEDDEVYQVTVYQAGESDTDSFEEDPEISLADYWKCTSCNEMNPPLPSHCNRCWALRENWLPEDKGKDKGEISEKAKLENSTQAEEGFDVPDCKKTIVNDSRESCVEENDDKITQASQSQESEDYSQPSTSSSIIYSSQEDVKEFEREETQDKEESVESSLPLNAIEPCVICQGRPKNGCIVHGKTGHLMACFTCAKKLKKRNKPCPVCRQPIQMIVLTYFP

Structure (SMILES) | inhibition
O=C(c1cccc(S(=O)(=O)N2CCCC2)c1)N(Cc1ccco1)C1CCS(=O)(=O)C1 (stereo unspecified) | 10.9%
CCN(CC(=O)NCc1ccc(F)cc1)S(=O)(=O)c1ccc(Cl)s1 | -3.24%
Cc1cccc(-c2nc3ccc(C(=O)NCCN4CCN(C)CC4)cc3nc2-c2cccc(C)c2)c1 | 93.2% (active)
CCCCCCCCn1c2c(c(=N)c3c1CCC3)CCCC2 | 87% (active)
O=C(CSc1ccccc1)Nc1nnc(/C=C/c2ccccc2)s1 | -2.82%
COc1ccc(CCNC(=O)CN(c2ccccc2)S(C)(=O)=O)cc1OC | -2.08%
N/C(=N\OC(=O)c1ccc2c(c1)OCO2)c1ccc(Br)cc1 | 84.4% (active)
CC(=O)N1CCc2c(sc(NC(=O)CCS(=O)(=O)c3ccccc3)c2C#N)C1 | 86.2% (active)
Cc1ccc(C(CC(=O)O)NC(=O)c2ccc(S(=O)(=O)N3CCCC3)cc2)cc1 (stereo unspecified) | 23.9%
CC(=NC1CCN(Cc2ccccc2)CC1)c1c(O)[nH]c(=O)[nH]c1=O | 10.7%
Oc1ccccc1CN1CCN(C(c2ccccc2)c2ccccc2)CC1 | 19.1%
O=C(Nc1nnc(-c2ccc(F)cc2)s1)c1c(F)cccc1Cl | 7.4%
COc1ccc(-c2cc3ncccc3cn2)cc1 | -99.3%
O=C(CCCN1C(=O)/C(=C/c2ccccc2)SC1=S)Nc1ccc(O)cc1 | 94.8% (active)
CCOc1cc(NC(=S)NCCCN(C)C)c(OCC)cc1NC(=O)C1CC1 | 3.9%
Cn1c(=O)n(C)c2cc(/C=N/NC(=O)c3cccc(Br)c3)ccc21 | 19.4%
O=C1[C@H]2[C@@H](c3ccc(Cl)cc3)N3C(=O)N(c4cccc(F)c4)C(=O)[C@@]3(Cc3ccccc3)[C@H]2C(=O)N1C1CCCCC1 | 4.69%
CC1(C(=O)NNC(=S)NCC2CCCO2)CC1(Cl)Cl (stereo unspecified) | 9.98%
CC(=O)Nc1ccc(CN2CCN(Cc3ccc(F)c(F)c3)C(CCO)C2)cc1 (stereo unspecified) | -4.68%
N#Cc1nc(-c2cccc3ccccc23)oc1N | 23%
CCN(CC)CCN(C(=O)c1ccc(S(=O)(=O)N2CCOCC2)cc1)c1nc2cc3c(cc2s1)OCCO3 | 4.55%
COC(=O)c1sccc1NC(=S)Nc1ccc(C)cc1 | -1.32%

Structure (SMILES) | inhibition
O=C(NCc1ccc2c(c1)OCO2)c1c(O)nc2sccn2c1=O | 16.7%
O=C(OCC(=O)N1CCN(C(=O)c2ccco2)CC1)c1c(Cl)cccc1Cl | 2.03%
O=C(c1ccc(Cl)cc1)N1N=C(c2ccccn2)CC1(O)C(F)(F)F (stereo unspecified) | 53% (active)
S=c1[nH]nc2c3c4c(sc3ncn12)CCCC4 | 14%
N#CCc1ccc(OC(=O)c2cccnc2)cc1 | 12.8%
Cc1cc(O)c(C(=O)/C=C/c2c(F)c(F)c(F)c(F)c2F)c(=O)o1 | 8.23%
O=P(O)(CN1CCCCCC1)C1Cc2ccccc2C1 | 10.7%
O=C1CCCC2=C1C(c1ccccc1)n1c(s/c(=C/c3cccc(F)c3)c1=O)=N2 (stereo unspecified) | -4.28%
CCOC(=O)c1ccccc1NC(=O)CSc1nc2ccccc2c(=O)[nH]1 | 10.1%
CC(=O)c1c(C)[nH]c(C(=O)OCC(=O)Nc2c(C)n(C)n(-c3ccccc3)c2=O)c1C | 11.3%
COC(C[C@@H](O)[C@H](C)[C@H](O)COCc1ccccc1)OC | 26.1%
CCOc1ccc(NC(=O)c2nc(SCC)ncc2Cl)cc1 | 46.8%
COc1ccc(N2CCN(C(=O)CNS(=O)(=O)c3ccc(C)c(C)c3)CC2)cc1 | -7.3%
Cc1ccc(C(=O)NNc2ncnc3ccccc23)cc1 | -48.9%
CC1CC(C)CN(C(=O)CSc2ccsc2[N+](=O)[O-])C1 (stereo unspecified) | -7.54%
CCO[C@H]1OC(C(=O)O)=C[C@@H](C2CCCCC2)[C@@H]1CCCO | -5.58%
COc1ccc(Nc2nnc(C)c3ccccc23)cc1 | 5.02%
Cc1ncn2cc(-c3ccc(Cl)cc3Cl)[nH]c(=O)c12 | 7.48%
Cc1cccc(N(CC(=O)N=Nc2c(O)[nH]c3ccccc23)S(C)(=O)=O)c1C | -22.1%
COc1ccc(CS(=O)/C(Cl)=C(/Cl)C(=O)Nc2ccc(OC)nc2)cc1 (stereo unspecified) | 97.2% (active)
CCOC(=O)/C(=C\c1ccc([N+](=O)[O-])cc1)C(=O)c1cc(C(C)=O)c(Nc2ccccc2)s1 | 99.3% (active)
Cc1cnc(C(=O)N2CCCC(N3CCN(c4ccccc4F)CC3)C2)cn1 (stereo unspecified) | 1.8%

Structure (SMILES) | inhibition
Cc1nc(/N=C(\N)NC(=O)NC2CCCCC2)nc2ccccc12 | 53% (active)
Cc1ccc(N(CC(=O)NCC2CCCO2)C(=O)CNS(=O)(=O)c2ccc(Cl)cc2)cc1 (stereo unspecified) | -1.2%
CC(C)(C)OC(=O)NCCCCCC(=O)N/N=C/c1coc2ccccc2c1=O | 19.7%
Cc1ccc(C2CC(=O)NC(SCC(=O)OCc3ccccc3)=C2C#N)o1 (stereo unspecified) | 58.1% (active)
O=C(CCc1ccc(S(=O)(=O)N2CCOCC2)cc1)NN=C1CCCCCCC1 | 21.1%
O=C(NCc1cccnc1)c1ccccc1NC(=O)c1c(F)cccc1F | 12.2%
O=C(CCCN1C(=O)/C(=C\c2ccco2)SC1=S)Nc1cccc2ccccc12 | 86.5% (active)
Cc1ccc(NC(=O)/C(=C/c2ccc([N+](=O)[O-])cc2)NC(=O)c2ccccc2)cc1 | 17.1%
NC(=O)c1c(NC(=O)CSc2nnc(-c3ccco3)n2N)sc2c1CCCC2 | 22.2%
CCc1ccc(-c2cc3c(=O)n(CC(=O)NCCCN4CCN(Cc5ccccc5)CC4)nc(C)n3n2)cc1 | 97.4% (active)
CC(C)Oc1ccc(C(=O)NCC(=O)Nc2ccc3c(c2)CCC3)cc1 | -15.9%
CCN1C(=O)[C@@H]2[C@@H](c3ccc(-c4ccc(OC)cc4)c(OC)c3)N3CCC[C@@]3(C(=O)OC)[C@@H]2C1=O | 28.1%
Cc1ccc(CNC(=O)c2c(-c3ccccc3)noc2C)cc1 | -12.1%
CSc1ncc(Cl)c(C(=O)Nc2cc(C)ccc2C)n1 | -15.6%
CCS(=O)(=O)c1ccc2c(c1)N(S(=O)(=O)c1ccccc1)CC(C(=O)O)O2 (stereo unspecified) | -32%
CCCc1ccc(OCC(=O)NNC(=S)NC(=O)c2ccco2)cc1 | 50% (active)
CCOc1ccc(C(C)=O)cc1COC(=O)CNC(=O)c1cccs1 | 26.9%
CC(Sc1nnc(CNC(=O)c2ccccc2F)n1C)C(=O)Nc1nccs1 (stereo unspecified) | -5.88%
O=C(CCn1c(=S)[nH]c2cc3c(cc2c1=O)OCO3)NCc1ccc(Cl)cc1 | 56.3% (active)
CCO[C@@H]1OC(C(=O)NCc2nc3ccccc3[nH]2)=C[C@H](C2CCCCC2)[C@H]1CCCO | 18.5%
COc1ccccc1C(=O)Nc1ccc(C)c(S(=O)(=O)N2CCCCC2)c1 | 15%
O=C(O)CCCn1c(=O)c2cccn2c2ccc(F)cc21 | 4.87%

Structure (SMILES) | inhibition
O=C(CN1CCN(C2CCS(=O)(=O)C2)CC1)N1N=C(c2ccc(Cl)cc2)CC1c1ccco1 (stereo unspecified) | 26.2%
COc1ccc2[nH]c(C(=O)N/N=C/c3cc(OC)c(OC)c(OC)c3)cc2c1 | 11.4%
O=C(Nc1ccc(OC(F)(F)F)cc1)c1ccc2c(c1)no[n+]2[O-] | 19%
CC(C)(C)OC(=O)C1=C(CO)CS[C@@H]2[C@H](NC(=O)Cc3ccccc3)C(=O)N12 | 1.66%
Nc1nonc1-n1nnc(C(=O)N/N=C\c2ccncc2)c1CN1CCCCC1 | 3.58%
Cc1cc(C)n(-c2ccc(NC(=O)C3CCCCN3C(=O)c3cccs3)cc2)n1 (stereo unspecified) | 12%
CC(=O)NCC(=O)N1CCC(n2nccc2NC(=O)CCCc2ccccc2)CC1 | -4.94%
Cc1cccc(N(C)C(=O)c2cc3c(=O)[nH]c4ccc(C)cc4c3s2)c1 | 60.9% (active)
C=CCn1c2ccccc2c2nnc(SCc3[nH]c(=O)[nH]c3C(=O)CCCCC(=O)OCC)nc21 | 26.8%
COC(=O)c1sccc1NC(=O)COc1ccc(Cl)cc1 | -7.02%
CCc1[nH]nc(C(=O)N2CCCC(CNS(=O)(=O)c3cccs3)C2)c1C (stereo unspecified) | 7.22%
COc1ccc(C(=O)ON=C2c3ccccc3-c3ccccc32)cc1OC | 7.13%
CCCCCCCCCCOC(=O)Cn1c(COc2cccc(OC)c2)[n+](C)c2ccccc21 | 61.7% (active)
CC(C)c1nccn1S(=O)(=O)c1cc([N+](=O)[O-])ccc1Cl | 25.4%
O=S(=O)(NCC1CN(S(=O)(=O)c2ccc3c(c2)OCCO3)C1)c1c(F)cccc1F | -1.76%
CS(=O)(=O)c1ccc(Cl)c(NC(=O)COC(=O)c2ncc(Cl)c(Cl)c2Cl)c1 | 13.8%
CN(Cc1ccccc1)S(=O)(=O)c1nnc(NC(=O)c2ccccc2F)s1 | -3.09%
CCn1c2ccccc2c2cc(NC(=O)COC(=O)c3cc(S(=O)(=O)N4CCCCC4)ccc3Cl)ccc21 | 17.9%
NC(N)=Nc1nc(-c2ccccc2)c2cc(Cl)ccc2n1 | 97.4% (active)
CNC[C@H](CC1CCCCC1)NC[C@H](NCCC1CCCC1)[C@H](C)O | 99.7% (active)
